Test results published in PubChem BioAssay (EPA / NIEHS).
Activity calls are given as the source filed them. How the source made its calls: active means hit-call score of the fitted dose curve at least 0.9, where 1 is the maximum; inactive means score below 0.9.

Assay: CCTE_Shafer_MEA_dev_burst_rate: CCTE's Neural Network Formation Assay for Burst Rate, Shafer Lab (AID 2284042)
Description: CCTE_Shafer_MEA_dev assay is conducted using Axion Biosystems 48 well microelectrode array (MEA) plates and Maestro recording system. Each well of the MEA plate contains a grid of 16 microelectrodes embedded in the culture surface. Electrically active cells, such as neurons, can be cultured over the electrodes, and electrical activity in these cells can be recorded extracellularly. The spontaneous firing of neurons is captured from each electrode on a microsecond timescale providing both temporally and spatially precise data. […] The CCTE_Shafer_MEA_dev assay uses primary cultures of rat cortical neurons. Recordings are made on days post-plating 5, 7, 9 and 12. As these cultures mature over time, neural networks develop functional activity and form cohesive networks in which electrical activity can be highly coordinated. CCTE_Shafer_MEA_dev_burst_rate is 1 of 19 assay components of the CCTE_Shafer_MEA_dev assay. It measures the frequency of single-electrode bursts (temporally-clustered groups of action potential firing) as the total number of bursts divided by the length of the recording in a microelectrode array (MEA) using Axion Biosystems Maestro 768 channel amplifier with the AxIS adaptive spike detector. The mean bursting rate is averaged across the active electrodes to report a well-mean value. To collapse across multiple recordings made on days post-plating 5, 7, 9 and 12, the trapezoidal area-under-the-curve of the component is calculated.Data from the assay component CCTE_Shafer_MEA_dev_burst_rate was analyzed into 1 assay endpoint. This assay endpoint, CCTE_Shafer_MEA_dev_burst_rate, was analyzed in the negative analysis fitting direction relative to DMSO as the negative control and baseline of activity. Using a type of functional reporter, gain or loss-of-signal activity can be used to understand electrical activity.
On the day prior to culture, each well was coated thoroughly with 150 uL of 0.05% polyethyleneimine (PEI, Sigma Cat P3143) in 50 mM HEPES (Sigma Cat H7523) at a pH of 8. The plate was incubated at 37C for one hour. PEI was rinsed out with 500 uL of sterile water three times. Plates were stored at 4C until the day of culture. This culture was plated at a seeding density of 1.5 x 10^5 cells/well on a 48-well MEA plate, prepared as described above. Cells were administered via a 25 uL media/laminin ([…]; Sigma Cat L2020-1MG) drop directly onto the microelectrode array, as adding the cells with the laminin results in better attachment than pre-coating with laminin. After 2 hours, an additional 475 uL of cortical media was added and the cells returned to the incubator. Exposure starts at day 0 of plating and is continued over twelve days of network development until the experiment is terminated. Cells are fed with fresh medium on DIV 5 and 9, following the recordings on those days. The entire volume of media in the well is exchanged and any vehicle or compound treatment is renewed. Complete details are found in OP-NHEERL/ISTD/SBB/TJS/2015-03-r0 (available on request, email shafer.tim@epa.gov). Measurement of the electrical activity is non-invasive, and recordings can be made from the same plate over multiple different days of the culture. In cortical neurons, this allows for the measurement of extracellular action potentials over the period during which networks form in the MEA plate.

Row | SMILES | outcome
1 | OCC(F)(F)C(F)(F)C(F)(F)C(F)(F)C(F)(F)C(F)(F)CO | inactive
2 | O=C(O)C(F)(F)C(F)(F)C(F)(F)OC(F)(F)F | inactive
3 | NC(O)(C(F)(F)F)C(F)(F)F | inactive
4 | OC(O)C(F)(F)C(F)(F)F | inactive
5 | NC(=O)C(F)(F)C(F)(F)C(F)(F)F | inactive
6 | CNS(=O)(=O)C(F)(F)C(F)(F)C(F)(F)C(F)(F)C(F)(F)C(F)(F)C(F)(F)C(F)(F)F | inactive
7 | NC(=O)C(F)(F)C(F)(F)C(F)(F)C(F)F | inactive
8 | OCC(O)CC(F)(F)C(F)(F)C(F)(F)C(F)(F)F (centres undefined) | inactive
9 | OCC(F)(F)C(F)(F)C(F)(F)CO | inactive
10 | C=CC(=O)OCC(F)(F)C(F)(F)C(F)(F)COC(=O)C=C | inactive
11 | OCCCCC(F)(F)C(F)(F)C(F)(F)C(F)(F)F | inactive
12 | O=S(=O)(O)CCC(F)(F)C(F)(F)C(F)(F)C(F)(F)F | inactive
13 | CO[Si](C)(CCC(F)(F)C(F)(F)C(F)(F)C(F)(F)C(F)(F)C(F)(F)F)OC | inactive
14 | FC(F)(F)C(F)(F)C(F)(F)C(F)(F)C(F)(F)C(F)(F)C(F)(F)CCI | inactive
15 | O=S(=O)(O)CCC(F)(F)C(F)(F)C(F)(F)C(F)(F)C(F)(F)C(F)(F)C(F)(F)C(F)(F)F | inactive
16 | CCN(CCO)S(=O)(=O)C(F)(F)C(F)(F)C(F)(F)C(F)(F)C(F)(F)C(F)(F)C(F)(F)C(F)(F)F | inactive
17 | C=CC(=O)OCCC(F)(F)C(F)(F)C(F)(F)C(F)(F)F | inactive
18 | OCC(F)(F)C(F)(F)C(F)(F)C(F)(F)C(F)(F)C(F)(F)C(F)(F)C(F)(F)CO | inactive
19 | NC(=O)C(F)(F)C(F)(F)C(F)(F)C(F)(F)C(N)=O | inactive
